# The entries come from a sample that favours hits as a whole.
# Tgondii IFNg – T. gondii growth inhibition under IFN-gamma; Toxoplasma gondii growth in IFN-gamma-treated host cells; hits give low values; activity change, negative = inhibition, % (no concentration beside the values); 69,000 tested, 3.8% active; in the data active = activity change below about -70%, passing the limit was not always enough;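 also: host cells are HeLa cells infected with Toxoplasma gondii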
# The depositor's hits bear a star; ! = not active in a repeat.
SMILES,Tgondii IFNg
CO[C@H]1CN(C(=O)CCCCc2ccccc2)CC[C@H]1N,-3.3
CCN(CC)CCOCCOC(=O)C1(c2ccccc2)CCCC1,14.2
Cc1ccc2[nH]nc(C(=O)N3CCCC(N)CC3)c2c1 (centres undefined),-39.6
O=C(NCCN1CCN(c2ncccn2)CC1)C12CC3CC(CC(C3)C1)C2,11.0
Cc1cccc(C)c1NC(=O)c1nnn(Cc2nc(-c3cccc(Cl)c3)oc2C)c1C,26.2
CCOc1ccccc1-c1noc(-c2nnn(Cc3nc(-c4ccc(C)cc4)oc3C)c2C)n1,-16.7
CN(C)C(=O)c1ccc(-c2ccc([C@@H]3[C@@H](CO)N(C(=O)C4CC4)[C@H]3C#N)cc2)cc1,5.8
CCOc1nc(Nc2ccc(C(C)C)cc2)nc(NC2CCCCC2)n1,-87.0*
CCOc1ccc(CNC(=O)c2nc(Nc3cccc(C)c3)c3ccccc3n2)cc1,-94.1*
COc1ccc(-c2cc(-c3ccccc3)c(-c3ccccc3)o2)cc1,-16.1
CC(C)(C)NC(=O)[C@@H]1CC2CCCCC2CN1C[C@@H](O)[C@H](Cc1ccccc1)NC(=O)[C@H](CC(N)=O)NC(=O)c1ccc2ccccc2n1 (some centres undefined),-66.4
N#Cc1ccc(-c2ccc3c(c2)[C@H]2[C@H](CCN2C(=O)C2CCCCC2)[C@H](CO)N3)cc1,-31.4
COc1ccc(-c2nc(C)c(CCNC(=O)C(=O)Nc3ccc(C)c(F)c3)s2)cc1OC,42.2
CC(C)Cc1ccc(S(=O)(=O)N2CCC3(CC2)NCCN=C3NCc2ccc(Cl)cc2)cc1,-63.3
Cc1noc([C@@H]2C[C@@H]3OCC[C@@H]3N(Cc3cccs3)C2)n1,-1.0
CCOc1ccc(C(=O)NCCc2sc(-c3ccc(C)cc3)nc2C)cc1,2.4
O=C(C1CN(S(=O)(=O)c2cccnc2)CC12CCCCC2)N1CCc2ccccc2C1 (centres undefined),-46.0
Cc1oc(-c2ccccc2)nc1Cn1nnc(C(=O)Nc2cccc(Cl)c2)c1C,228.6
O=C(C1CCOCC1)N1CCn2c(Cn3cccn3)cnc2C1,-13.5
O=c1[nH]c2ccc(S(=O)(=O)N3CCCC(c4nc5ccccc5[nH]4)C3)cc2s1 (centres undefined),23.8
Cc1ccccc1NC(=O)c1c(O)c2cccnc2n(-c2cccc(F)c2)c1=O,-94.0*
CN(Cc1cc(-c2ccncc2)no1)Cc1ccc(Cl)cc1F,-89.7*
C[C@H](NC(=O)Nc1ccccc1F)C(=O)O,-24.8
COC1C(O)C(CO)OC1n1cnc2c(NC3CCCCC3)ncnc21 (centres undefined),12.2
CCN(CC)c1ccc2c(C)c(CC(C)=O)c(=O)oc2c1,-98.3*
SMILES,Tgondii IFNg
C=CCNC(=O)c1c(O)c2cccnc2n(-c2ccc(OC)cc2)c1=O,0.8
CC(C)c1noc(-c2cc(=O)n(CC(=O)Nc3ccc(Cl)cc3F)c3ccccc23)n1,19.6
Cc1ccc(NC(=O)CN2C(=O)CCc3cc(Br)ccc32)cc1F,17.7
CCOc1ccc(OCCSc2nc3ccccc3[nH]2)cc1,11.6
Cc1nc(-c2ccc(Cl)cc2)sc1-c1ccnc(SCc2ccccc2)n1,-61.8
CCc1cnc(N2CCC3(CC2)OC(C(=O)NCC(C)C)Cn2ccnc23)nc1 (centres undefined),-102.9*
Cn1cc(-c2ccccc2C(N)=O)c(=O)c2ccccc21,9.2
O=C(CCC(=O)N1CC(=O)Nc2ccccc21)Nc1cccc(-n2cccn2)c1,0.6
Cc1c(C(=O)NCCCN2CCOCC2)cc(C(C)(C)C)n1-c1ccccc1,-17.8
Cc1cc(C)nc(SCc2cc(-c3nn(C)c(=O)c4ccccc34)ccc2C)n1,61.4
CC(=O)OCC(=O)[C@@]1(O)CCC2C3CCC4=CC(=O)C=CC4(C)C3[C@@H](O)C[C@@]21C (some centres undefined),-41.5
COc1cc(CN(Cc2ccccc2)CC2CCCO2)cc(OC)c1OC (centres undefined),1.4
COc1cc2ncnc(Nc3cccc(Br)c3)c2cc1OC,-79.0*
CN(C)CC/C=C1/c2ccccc2COc2ccc(CC(=O)O)cc21,-1.9
Cc1ccc2ncccc2c1NC(=O)CC1CCNCC1,-1.7
FC(F)(F)c1oc(-c2ccccc2Cl)cc1-c1nc(-c2cccs2)no1,-3.9
O=C(Nc1cccc(OCCN2CCOCC2)c1)c1csc2c1CCCC2,13.6
Cc1ccccc1OCC1CCCN(C(=O)Cc2c[nH]c(=O)[nH]c2=O)C1 (centres undefined),3.7
Cc1ccc(S(=O)(=O)N(C)C[C@@H]2Oc3cc(C#CC4CCCC4)ccc3S(=O)(=O)N([C@@H](C)CO)C[C@@H]2C)cc1,-113.7*
COc1ccc(NC(=O)c2ccc(-c3ccc(-c4noc(C)n4)cc3C)cc2)cc1N1CCN(C)CC1,-71.5*!
COc1ccc(OC)c(CNc2nc(-c3nnc(-c4cccc(C)c4)o3)nc3ccccc23)c1,-93.3*
COC1C=COC2(C)Oc3c(C)c(O)c4c(c3C2=O)C2(C=C(NC(=O)/C(C)=C\C=C/C(C)C(O)C(C)C(O)C(C)C(OC(C)=O)C1C)C4=O)OCC(=O)O2 (centres undefined),13.7
CC1N=C2c3ccccc3N=C(SCc3ccc(Cl)cc3)N2C1=O (centres undefined),6.9
CCCN1CCC2(CC(C(=O)NCc3cnc(C)cn3)=NO2)C1 (centres undefined),-3.8
Cc1cc(C)c(NC(=O)c2nnn(Cc3nc(-c4ccccc4)oc3C)c2C)c(C)c1,-77.2*
SMILES,Tgondii IFNg
O=C(NCc1ccc2c(c1)OCO2)c1ccccc1C1CCNC1 (centres undefined),-2.1
COCC(=O)N1C[C@H](N(C)Cc2ccco2)C2OCCCC21 (some centres undefined),54.1
COc1cc(NC(=O)Nc2ccnn2C)cc(OC)c1,-8.5
COc1ccc(C(=O)N(Cc2ccc(Cl)cc2)C2(C(=O)NCc3ccccc3)CCN(C(C)=O)CC2)cc1,114.4
O=C(N(c1ccccc1)c1ccc(F)cc1)C12CC3CC(CC(C3)C1)C2,-83.4*
O=C(OCc1ccc(C(F)(F)F)cc1)c1cc(Cl)cc(Cl)c1,-22.3
COc1ccc(-c2noc(Cn3nc(C)c(C)c3C)n2)c(OC)c1OC,-7.2
Cc1nn(C)c2[nH]cc(C(=O)O)c(=O)c12,-9.6
C=C(C)Cc1c(C)nc(-c2ccc(Cl)cc2)nc1OC(=S)N(CC)CC,-98.2*
COC(=O)C[C@H]1CC[C@@H](N)[C@@H](CO)O1,14.3
CSc1nc(-c2ccc(Cl)cc2)nc(N)c1-c1ccccc1,206.8
Cc1cc(N2CCC3(CCCO3)CC2)c2ccccc2n1,-13.3
O=S1(=O)CC(S(=O)(=O)c2cccs2)c2ccccc21 (centres undefined),40.3
O=C(CC1COCCN1)NCc1cn2ccccc2n1 (centres undefined),13.7
CN(C)CCC1(c2ccc(Cl)cc2)Cc2ccccc2C(=O)O1 (centres undefined),14.1
COc1ccc(CC(=O)N2CCC(O)(Cn3ncc4ccccc43)CC2)cc1OC,14.6
CCCN(CCC)S(=O)(=O)c1ccc(C(=O)O)cc1,16.6
COc1ccccc1C(=O)Nc1cc2cc(Br)ccc2oc1=O,13.3
CC(C)NC(=O)[C@H]1CCS(=O)(=O)[C@H]2CN(C(=O)Nc3ccccc3)C[C@@H]12,-19.1
